Results on 33 molecules are retold here after PubChem BioAssay (NCI).

The panel holds about 83,000 compounds, 20% with a hit somewhere; the sample as a whole holds those more often.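 Cell lines were cultured in 96-well plates, exposed to a single compound concentration, and assessed for percent growth 48 hours later.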 A number with no mark means an inactive call. Activity calls are given as the source filed them. Rule for the calls: active = growth percent below 10; inactive = the rest.

The assay concerns OVCAR-5 ovarian. Nature of the assay: NCI-60 one-dose screen, 48 h (100 = growth as untreated, 0 = no growth, -100 = all killed). As to conditions: 10 µM unless noted.
On to `COc1cccc(-c2nn(-c3ccccc3)cc2-c2ccnc(NCCCN)c2)c1`, for which the growth is 95.8%.
Under `Cn1cnc2c1c(=O)n(CCC(=O)Nc1ccc(F)cc1)c(=O)n2C` stands 101%; under `C=C(C)[C@@H]1CC[C@]2(C=O)CC[C@]3(C)[C@H](CC[C@@H]4[C@@]5(C)C/C(=C/c6cccnc6)C(=O)C(C)(C)[C@@H]5CC[C@]43C)[C@@H]12`, 128%.
Regarding `CN(C)c1cccc2[nH]c(-c3[nH]ncc3Nc3ccnc(N)n3)nc12`, the growth was -1.19% (active).
Under `O=Cc1nc2ccccc2[nH]1` stands 104%; under `COc1cc2nc(Cl)nc(Nc3cccc(C(=O)/C=C/c4ccc(Br)cc4)c3)c2cc1OC`, 102%; under `CC[C@H](CC[C@@H](C)[C@H]1CC[C@H]2[C@@H]3/C(=C/c4cccnc4)C(=O)C4=CC(=O)CC[C@]4(C)[C@H]3CC[C@]12C)C(C)C`, 105%.
With `C=C(C)[C@@H]1CC[C@]2(c3nnc(-c4ccncc4)o3)CC[C@]3(C)[C@H](CC[C@@H]4[C@@]5(C)CCC(=O)NC(C)(C)[C@@H]5CC[C@]43C)[C@@H]12`, the growth was 112%.
Then `COc1cc(NC(C)CN(CC(C)C)C(C)C)c2ncccc2c1` (stereo not drawn), with 109%; and `Nc1c2c(nc3ccc(Cl)cc13)CC(c1ccccc1)CC2=O` (stereo not drawn), with 73.2%; and `COC(=O)[C@]12CC[C@@H](C)[C@H](C)[C@@H]1C1=CC[C@@H]3[C@@]4(C)C[C@@H](O)[C@H](O)[C@@](C)(CO)C4=CC[C@@]3(C)[C@]1(C)CC2`, with -66% (active).
As for `CCC1C(=O)COC1=O` (stereo not drawn), the growth is 108%.
For `C=C(C)[C@@H]1CC[C@]2(C)[C@H](CC=C3[C@@H]4CC(C)(C)CC[C@]4(C(=O)OC)CC[C@]32C)[C@@]1(C)CC/C(N)=N/O`, the growth is 90.4%.
Consider `O=C(/C=C/c1cccc2ccccc12)Nc1ncc(Cc2ccccc2)s1`, for which the growth was 22.7%.
Under `N#Cc1c(-c2ccc(O)cc2)c2c(N)nn(-c3ccccc3)c2[nH]c1=O` stands 105%; under `COc1ccc(-c2c(-c3nc4ccc(N5CCOCC5)cc4[nH]3)[nH]c(C)c2C(C)=O)cc1`, 48.2%.
In the case of `c1ccc(-c2nc(Nc3ccc(-c4nc5ccccc5[nH]4)cc3)nc(N3CCOCC3)n2)cc1`, the growth is 0.632% (active).
Regarding `Cc1cc2nc3c4cc(Cl)ccc4n(CCN(C)C)c3nc2cc1C`, the growth was 21.8%.
Under `Cc1cc(N2CCOCC2)nc(N(CCCNc2ccnc3cc(Cl)ccc23)Cc2ccco2)n1` stands 38.9%; under `Cc1cc(N(CCNc2ccnc3cc(Cl)ccc23)Cc2ccco2)nc(Cl)n1`, -37.5% (active).
Turning to `COc1ccc(/C=C/C(=O)NCCO)cc1`, the growth was 88.2%.
Regarding `O=C1NC(c2ccc(Cl)c(Cl)c2)=C/C1=C\c1ccccc1`, the growth was 73.2%.
Under `N#C/C(=C\c1ccc(-c2ccccc2)o1)c1nc(-c2ccco2)cs1` stands 53.8%.
Then `C=C1C(=O)O[C@H]2[C@H]1CC/C(COC(=O)NCc1c[nH]c3ccccc13)=C\CC[C@@]1(C)O[C@@H]21`, with 86.1%; and `Cn1cc(-c2csc(-c3cn(CCN)c4ccccc34)n2)c2cccnc21`, with 74.9%.
Then `C=C(C)[C@@H]1CC[C@]2(C)[C@H](CC[C@@H]3[C@H]4[C@H]5OC[C@@]4(CCC5(C)C)CC[C@]32C)[C@@]1(C)CCCN`, with 50.6%; and `CC[C@]12C=CCN3CC[C@@]4(c5cc([C@H]6CCC(=O)N6)c(OC)cc5N(C)[C@H]4[C@@](O)(C(=O)OC)[C@@H]1OC(C)=O)[C@@H]32`, with 88.4% [2.5 µM].
For `COc1cc2c(cc1-c1c(C)noc1C)ncc1nc(C3CCCCC3)n([C@@H](C)COC(F)F)c12`, the growth was 76.6%.
On to `COc1ccc(/C=C(\C#N)c2cc3ccccc3n2S(C)(=O)=O)cc1`, for which the growth was 99.3%.
Then `CCc1cccc(CC)c1NC(=O)c1sc2nc3c(cc2c1N)CCCC3`, with 95.3%; and `O=C1CCC/C=C\C[C@H]2C=C(Cl)C(=O)/C2=C/C[C@H](CCCCC(F)(F)F)OC(=O)CCC/C=C\C[C@H]2C=C(Cl)C(=O)/C2=C/C[C@H](CCCCC(F)(F)F)O1`, with -33.6% [7.5 µM] (active); and `COc1cc(-c2cc3ncccc3c3nc(N)c4cccnc4c23)cc(OC)c1OC`, with 35.7%.
Then `COC(=O)[C@]12CC[C@@H](C)[C@H](C)[C@@H]1C1=CC[C@@H]3[C@@]4(C)C[C@@H](OC(C)=O)[C@H](O)[C@@](C)(CO)[C@@H]4[C@H](O)C[C@@]3(C)[C@]1(C)CC2`, with -78.2% (active).
